Holding throughout (test): log2 fold change, soluble protein after heating vs DMSO (PISA); higher = thermal stabilisation; K562 lysate, 10 uM; active = over 0.2 and 3.5 SD of the protein, either way, in both replicates (recomputed)
Compound in experiment [1]: NCC(=O)Nc1ccc(-n2nc(C(F)(F)F)cc2-c2ccc3c(ccc4ccccc43)c2)cc1
Summed up: (§1)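 Log-two fold change in thermal stability relative to solvent controls is reported from duplicates. For each sample, crude K562 extract from dounce-homogenised pellets in PBS pH 7.4 with 1 mM MgCl2, at 1 mg/mL protein, was treated with 10 μM compound for 30 min. Aliquots heated for 3 min across 48°C-58°C were pooled, brought to 0.5% NP-40 at 4°C and cleared at 21,000xg for 90 min. The supernatant was quantified by TMTpro 16plex LC-MS/MS with channel sums equalised.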

Compound in another experiment: O=C(CCCCCCC(=O)Nc1ccccc1)NO [vorinostat]
Summed up:
as §1

Compound in a further experiment: O=C(O)c1ccc2c(c1)nc(Nc1cccc(Cl)c1)c1ccncc12 [silmitasertib]
Summed up: as §1

Compound in experiment [2]: O=C1NC(=O)C(c2cnc3ccccn23)=C1c1cn2c3c(cc(F)cc13)CN(C(=O)N1CCCCC1)CC2
Summed up: as §1

Compound in a further experiment: c1cn2cc(-c3ccc4cn[nH]c4c3)nc(Nc3ccc(N4CCOCC4)cc3)c2n1 [entospletinib]
Summed up:
as §1

Of roughly 8,800 targets only a part is listed; those with a hit were picked by preference. About 0.5% of all pairs of compound and target were hits.

UniProt Q13418, sequence (Q13418 whole entry, looked up): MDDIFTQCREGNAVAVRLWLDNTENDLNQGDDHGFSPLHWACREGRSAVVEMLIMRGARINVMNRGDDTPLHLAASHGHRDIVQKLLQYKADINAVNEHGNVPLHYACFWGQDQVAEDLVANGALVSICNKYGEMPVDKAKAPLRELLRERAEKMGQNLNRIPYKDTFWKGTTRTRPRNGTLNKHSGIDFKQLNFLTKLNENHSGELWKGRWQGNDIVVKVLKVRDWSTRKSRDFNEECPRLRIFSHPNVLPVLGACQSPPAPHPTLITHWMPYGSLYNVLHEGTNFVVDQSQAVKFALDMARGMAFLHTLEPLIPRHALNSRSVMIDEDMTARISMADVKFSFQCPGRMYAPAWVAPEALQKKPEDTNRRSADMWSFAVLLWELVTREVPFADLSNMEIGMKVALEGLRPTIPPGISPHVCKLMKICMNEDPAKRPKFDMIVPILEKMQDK
UniProt O14979, sequence (O14979 whole entry, looked up): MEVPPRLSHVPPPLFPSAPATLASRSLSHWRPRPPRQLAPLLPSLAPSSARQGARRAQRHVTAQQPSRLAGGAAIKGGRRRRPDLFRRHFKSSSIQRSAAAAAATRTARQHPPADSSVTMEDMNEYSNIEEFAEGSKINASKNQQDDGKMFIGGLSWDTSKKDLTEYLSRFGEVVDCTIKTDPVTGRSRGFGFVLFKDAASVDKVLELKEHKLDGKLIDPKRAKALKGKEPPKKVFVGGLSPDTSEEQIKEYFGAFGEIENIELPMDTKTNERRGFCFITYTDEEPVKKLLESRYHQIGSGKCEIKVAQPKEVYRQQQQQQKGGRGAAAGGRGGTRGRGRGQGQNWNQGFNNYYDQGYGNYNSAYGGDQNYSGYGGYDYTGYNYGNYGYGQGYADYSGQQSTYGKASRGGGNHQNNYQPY
UniProt Q75QN2, sequence (Q75QN2 whole entry, looked up): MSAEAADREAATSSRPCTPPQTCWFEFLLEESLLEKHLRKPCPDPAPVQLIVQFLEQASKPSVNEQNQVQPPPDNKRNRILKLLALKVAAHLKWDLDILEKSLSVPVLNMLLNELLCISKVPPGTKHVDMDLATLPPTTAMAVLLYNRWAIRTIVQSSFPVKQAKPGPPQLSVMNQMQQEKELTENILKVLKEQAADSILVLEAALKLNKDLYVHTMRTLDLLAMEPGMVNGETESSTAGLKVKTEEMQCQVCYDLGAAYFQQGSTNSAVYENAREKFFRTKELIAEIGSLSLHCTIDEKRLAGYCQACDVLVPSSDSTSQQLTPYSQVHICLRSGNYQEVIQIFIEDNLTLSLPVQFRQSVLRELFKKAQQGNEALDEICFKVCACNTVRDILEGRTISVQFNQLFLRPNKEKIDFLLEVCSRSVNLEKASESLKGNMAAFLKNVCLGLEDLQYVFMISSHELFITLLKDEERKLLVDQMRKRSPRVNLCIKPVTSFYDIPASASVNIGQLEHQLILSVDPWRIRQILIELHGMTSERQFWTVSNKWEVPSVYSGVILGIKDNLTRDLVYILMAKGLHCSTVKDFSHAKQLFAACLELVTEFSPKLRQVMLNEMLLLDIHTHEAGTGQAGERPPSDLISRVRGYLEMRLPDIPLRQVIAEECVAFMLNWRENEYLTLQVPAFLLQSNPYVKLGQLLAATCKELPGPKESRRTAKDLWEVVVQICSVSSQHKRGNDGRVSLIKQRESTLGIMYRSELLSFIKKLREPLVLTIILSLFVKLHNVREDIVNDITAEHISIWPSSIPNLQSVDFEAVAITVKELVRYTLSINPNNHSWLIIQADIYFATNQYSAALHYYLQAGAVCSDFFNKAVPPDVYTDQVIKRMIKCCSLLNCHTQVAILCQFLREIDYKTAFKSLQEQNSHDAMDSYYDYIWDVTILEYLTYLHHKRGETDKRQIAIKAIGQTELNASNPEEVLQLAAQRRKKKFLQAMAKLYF
UniProt Q8N201, sequence (Q8N201 whole entry, looked up): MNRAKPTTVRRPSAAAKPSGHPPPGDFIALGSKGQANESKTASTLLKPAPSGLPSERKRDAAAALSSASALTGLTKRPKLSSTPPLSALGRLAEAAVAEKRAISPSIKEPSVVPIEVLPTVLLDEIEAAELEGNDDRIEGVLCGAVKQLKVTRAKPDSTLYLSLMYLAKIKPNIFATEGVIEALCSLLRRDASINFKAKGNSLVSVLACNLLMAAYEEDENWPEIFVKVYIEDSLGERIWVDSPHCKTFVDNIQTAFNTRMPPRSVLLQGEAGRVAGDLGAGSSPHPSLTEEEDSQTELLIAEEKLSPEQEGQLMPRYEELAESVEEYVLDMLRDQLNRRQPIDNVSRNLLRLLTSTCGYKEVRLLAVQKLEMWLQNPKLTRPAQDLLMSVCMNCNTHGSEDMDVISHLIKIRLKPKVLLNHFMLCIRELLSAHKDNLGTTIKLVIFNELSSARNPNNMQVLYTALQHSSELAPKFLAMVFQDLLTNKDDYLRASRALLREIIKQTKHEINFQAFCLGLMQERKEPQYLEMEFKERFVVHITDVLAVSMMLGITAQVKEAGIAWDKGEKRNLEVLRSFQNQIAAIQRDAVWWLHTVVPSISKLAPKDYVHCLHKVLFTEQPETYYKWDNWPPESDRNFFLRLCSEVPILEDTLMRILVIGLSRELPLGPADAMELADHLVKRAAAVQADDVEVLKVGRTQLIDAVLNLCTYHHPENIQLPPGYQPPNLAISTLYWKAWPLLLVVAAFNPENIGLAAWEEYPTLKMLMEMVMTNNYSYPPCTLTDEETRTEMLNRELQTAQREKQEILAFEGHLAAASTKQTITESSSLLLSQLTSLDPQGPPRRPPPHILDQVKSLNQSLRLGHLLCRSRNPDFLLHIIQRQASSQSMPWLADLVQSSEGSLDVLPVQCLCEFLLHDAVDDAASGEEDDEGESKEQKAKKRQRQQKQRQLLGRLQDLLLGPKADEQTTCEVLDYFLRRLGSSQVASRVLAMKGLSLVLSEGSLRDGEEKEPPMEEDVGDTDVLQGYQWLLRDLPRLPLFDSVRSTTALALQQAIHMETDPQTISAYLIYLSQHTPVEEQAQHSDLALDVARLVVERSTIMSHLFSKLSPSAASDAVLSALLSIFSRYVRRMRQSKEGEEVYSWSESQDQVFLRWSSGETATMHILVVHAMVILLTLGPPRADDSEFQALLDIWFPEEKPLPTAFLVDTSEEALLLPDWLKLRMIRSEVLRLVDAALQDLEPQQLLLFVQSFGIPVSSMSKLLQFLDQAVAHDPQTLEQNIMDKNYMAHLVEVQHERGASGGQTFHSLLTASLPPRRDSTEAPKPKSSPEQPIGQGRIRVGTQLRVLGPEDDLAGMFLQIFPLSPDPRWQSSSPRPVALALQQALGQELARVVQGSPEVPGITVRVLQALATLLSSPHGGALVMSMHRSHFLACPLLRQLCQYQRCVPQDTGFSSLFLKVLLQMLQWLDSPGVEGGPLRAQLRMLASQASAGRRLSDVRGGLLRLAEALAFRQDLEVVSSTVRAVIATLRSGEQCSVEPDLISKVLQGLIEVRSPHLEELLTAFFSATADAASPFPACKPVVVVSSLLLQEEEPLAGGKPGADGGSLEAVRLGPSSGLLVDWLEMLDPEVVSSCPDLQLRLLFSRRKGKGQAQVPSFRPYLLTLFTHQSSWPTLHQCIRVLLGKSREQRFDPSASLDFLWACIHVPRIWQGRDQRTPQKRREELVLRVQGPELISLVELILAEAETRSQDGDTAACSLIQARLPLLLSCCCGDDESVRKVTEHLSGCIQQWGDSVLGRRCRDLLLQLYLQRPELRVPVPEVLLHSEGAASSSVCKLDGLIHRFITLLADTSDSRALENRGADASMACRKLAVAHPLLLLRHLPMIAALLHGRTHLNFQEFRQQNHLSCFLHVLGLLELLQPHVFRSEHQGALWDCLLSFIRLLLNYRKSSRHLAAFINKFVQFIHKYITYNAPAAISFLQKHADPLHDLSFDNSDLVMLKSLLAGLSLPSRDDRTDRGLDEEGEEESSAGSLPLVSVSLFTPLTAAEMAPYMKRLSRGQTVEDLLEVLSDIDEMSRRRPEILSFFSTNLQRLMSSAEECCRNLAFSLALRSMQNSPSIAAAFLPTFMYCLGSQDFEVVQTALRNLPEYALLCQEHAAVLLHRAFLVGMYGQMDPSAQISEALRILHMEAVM
UniProt Q1KMD3, sequence (Q1KMD3 whole entry, looked up): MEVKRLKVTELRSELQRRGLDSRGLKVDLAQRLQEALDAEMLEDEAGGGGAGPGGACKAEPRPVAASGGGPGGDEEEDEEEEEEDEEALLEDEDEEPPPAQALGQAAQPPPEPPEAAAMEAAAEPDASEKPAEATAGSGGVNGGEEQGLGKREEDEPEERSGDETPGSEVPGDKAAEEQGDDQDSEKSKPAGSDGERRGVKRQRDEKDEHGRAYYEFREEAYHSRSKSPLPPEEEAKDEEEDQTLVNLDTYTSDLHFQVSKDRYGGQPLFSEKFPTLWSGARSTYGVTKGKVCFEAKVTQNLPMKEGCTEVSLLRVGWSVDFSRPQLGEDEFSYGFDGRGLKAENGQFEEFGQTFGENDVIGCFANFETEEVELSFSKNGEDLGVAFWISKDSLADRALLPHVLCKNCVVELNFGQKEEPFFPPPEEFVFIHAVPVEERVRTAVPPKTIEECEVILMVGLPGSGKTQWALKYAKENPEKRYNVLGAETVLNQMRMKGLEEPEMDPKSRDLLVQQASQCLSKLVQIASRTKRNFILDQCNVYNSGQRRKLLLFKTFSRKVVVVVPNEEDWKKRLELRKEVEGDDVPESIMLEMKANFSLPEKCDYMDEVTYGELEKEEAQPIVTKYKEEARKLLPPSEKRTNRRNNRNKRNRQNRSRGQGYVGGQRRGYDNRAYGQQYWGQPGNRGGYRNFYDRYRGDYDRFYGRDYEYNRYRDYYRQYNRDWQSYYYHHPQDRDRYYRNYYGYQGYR
UniProt Q9ULR0, sequence (Q9ULR0 whole entry, looked up): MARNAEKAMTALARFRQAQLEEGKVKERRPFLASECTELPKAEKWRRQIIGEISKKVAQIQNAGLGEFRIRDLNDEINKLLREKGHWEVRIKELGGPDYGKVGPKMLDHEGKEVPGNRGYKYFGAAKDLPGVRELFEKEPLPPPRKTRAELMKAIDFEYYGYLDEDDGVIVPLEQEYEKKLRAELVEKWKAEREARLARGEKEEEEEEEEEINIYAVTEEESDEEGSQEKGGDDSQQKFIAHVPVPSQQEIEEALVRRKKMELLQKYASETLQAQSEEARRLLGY

With ISY1 isoform 1 (UniProt Q9ULR0), the log2 fold change in experiment [1] was -0.163 (inactive); in the experiment with vorinostat it was 0.05 (inactive); with silmitasertib, 0.032 (inactive); in experiment [2], -0.01 (inactive); in the experiment with entospletinib it was -0.02 (inactive).

For the target HNRNPDL (UniProt O14979), the log2 fold change in experiment [1] was -0.032 (inactive); in the experiment with vorinostat it was 0.133 (inactive); with silmitasertib it was -0.01 (inactive); in experiment [2], 0.01 (inactive); with entospletinib, 0.01 (inactive).

Turning to INTS1 (UniProt Q8N201), the log2 fold change was 0.014 (inactive) in experiment [1]; -0.409 (active) with vorinostat; 0.027 (inactive) with silmitasertib; -0.034 (inactive) in experiment [2]; 0.003 (inactive) in the experiment with entospletinib.

In the case of HECTD4 (UniProt J3KPF0), the log2 fold change in experiment [1] was 0.051 (inactive); in the experiment with vorinostat it was -0.472 (active); with silmitasertib, -0.003 (inactive); in experiment [2], 0.032 (inactive); with entospletinib, 0.001 (inactive).

With INTS8 (UniProt Q75QN2), the log2 fold change in experiment [1] is -0.012 (inactive); in the experiment with vorinostat it was -0.401 (active); with silmitasertib it was 0.071 (inactive); in experiment [2] it was -0.016 (inactive); in the experiment with entospletinib, 0.054 (inactive).

With INTS7 (UniProt Q9NVH2), the log2 fold change was 0.017 (inactive) in experiment [1]; -0.149 (inactive) with vorinostat; -0.011 (inactive) in the experiment with silmitasertib; 0.189 (inactive) in experiment [2]; 0.03 (inactive) with entospletinib.

As to IRAK1 (UniProt P51617), the log2 fold change in experiment [1] is -0.073 (inactive); in the experiment with vorinostat, -0.359 (active); in the experiment with silmitasertib, 0.205 (inactive); in experiment [2], -0.014 (inactive); with entospletinib, 0.232 (inactive).

On to ILK (UniProt Q13418), for which the log2 fold change in experiment [1] is -0.047 (inactive); in the experiment with vorinostat, -0.343 (active); in the experiment with silmitasertib, 0.086 (inactive); in experiment [2] it was 0.019 (inactive); in the experiment with entospletinib, 0.096 (inactive).

HNRNPUL2 (UniProt Q1KMD3): the log2 fold change was 0.029 (inactive) in experiment [1]; -0.017 (inactive) with vorinostat; 0.022 (inactive) with silmitasertib; -0.023 (inactive) in experiment [2]; -0.032 (inactive) with entospletinib.

For the origin of these results see the supplement of paper PMC10849652.
